In the supplement of paper PMC10849652:
Of roughly 7,900 targets only a part is listed; those with a hit were picked by preference. About 0.6% of all pairs of compound and target were hits. Unmarked numbers belong to inactive results.

Assays:
Experiment in all cases: log2 fold change, soluble protein after heating vs DMSO (PISA); higher = thermal stabilisation; K562 cells, 10 uM, 30 min; active = over 0.2 and 3.5 SD of the protein, either way, in both replicates (recomputed)
bafetinib = compound: Cc1ccc(NC(=O)c2ccc(CN3CC[C@H](N(C)C)C3)c(C(F)(F)F)c2)cc1Nc1nccc(-c2cncnc2)n1 [bafetinib]
Summary of the method: (§1)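 Soluble protein was quantified by TMTpro 16plex LC-MS/MS after channel sums were equalised. It was obtained as the supernatant after 21,000xg for 90 min from pooled aliquots of K562 cells (2×10^6 cells/mL, 10 μM compound, 30 min) heated for 3 min across 48°C-58°C and extracted in PBS with 0.5% NP-40 at 4°C. Thermal stability values are relative to control samples and come from duplicates. They are given as log2 fold changes.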

[1] = compound: Cc1cccc(CC(=O)N2CCc3c2ccc(-c2cn(C)c4ncnc(N)c24)c3F)n1
Summary of the method: as §1

nilotinib = compound: Cc1cn(-c2cc(NC(=O)c3ccc(C)c(Nc4nccc(-c5cccnc5)n4)c3)cc(C(F)(F)F)c2)cn1 [nilotinib]
Summary of the method: as §1

[2] = compound: Cc1nc(Nc2n[nH]c3c2CN(C(=O)N[C@H](CN(C)C)c2ccccc2)C3(C)C)c2sccc2n1
Summary of the method: as §1

dasatinib = compound: Cc1nc(Nc2ncc(C(=O)Nc3c(C)cccc3Cl)s2)cc(N2CCN(CCO)CC2)n1 [dasatinib]
Summary of the method: as §1

[3] = compound: Cc1ncc(-c2ccnc(Nc3ccc(S(C)(=O)=O)cc3)n2)n1C(C)C
Summary of the method: as §1

[4] = compound: Cn1cc(-c2ccc3c(c2)CCN3C(=O)Cc2cccc(C(F)(F)F)c2)c2c(N)ncnc21
Summary of the method: as §1

[5] = compound: Cn1cc(-c2ccc3nnc(C(F)(F)c4ccc5ncccc5c4)n3n2)cn1
Summary of the method: as §1

tipifarnib = compound: Cn1cncc1[C@@](N)(c1ccc(Cl)cc1)c1ccc2c(c1)c(-c1cccc(Cl)c1)cc(=O)n2C [tipifarnib]
Summary of the method: as §1

mubritinib = compound: FC(F)(F)c1ccc(/C=C/c2nc(COc3ccc(CCCCn4ccnn4)cc3)co2)cc1 [mubritinib]
Summary of the method: as §1

[6] = compound: NC(=O)Nc1cc(-c2cccc(F)c2)sc1C(=O)N[C@H]1CCCNC1
Summary of the method: as §1

[7] = compound: NC(=O)c1cnc(N[C@@H]2CCCC[C@@H]2N)nc1Nc1cccc(-n2nccn2)c1
Summary of the method: as §1

[8] = compound: NC1(c2ccc(-c3nc4ccn5c(=O)[nH]nc5c4cc3-c3ccccc3)cc2)CCC1
Summary of the method: as §1

[9] = compound: NCC(=O)Nc1ccc(-n2nc(C(F)(F)F)cc2-c2ccc3c(ccc4ccccc43)c2)cc1
Summary of the method: as §1

entinostat = compound: Nc1ccccc1NC(=O)c1ccc(CNC(=O)OCc2cccnc2)cc1 [entinostat]
Summary of the method: as §1

vorinostat = compound: O=C(CCCCCCC(=O)Nc1ccccc1)NO [vorinostat]
Summary of the method: as §1

citarinostat = compound: O=C(CCCCCCNC(=O)c1cnc(N(c2ccccc2)c2ccccc2Cl)nc1)NO [citarinostat]
Summary of the method: as §1

silmitasertib = compound: O=C(O)c1ccc2c(c1)nc(Nc1cccc(Cl)c1)c1ccncc12 [silmitasertib]
Summary of the method: as §1

[10] = compound: O=C1NC(=O)C(c2cnc3ccccn23)=C1c1cn2c3c(cc(F)cc13)CN(C(=O)N1CCCCC1)CC2
Summary of the method: as §1

[11] = compound: c1cc(OCCN2CCCCC2)cc(-c2n[nH]c3ccc(-c4nnc[nH]4)cc23)c1
Summary of the method: as §1

Sequence of UniProt O95182 (O95182 whole entry, looked up): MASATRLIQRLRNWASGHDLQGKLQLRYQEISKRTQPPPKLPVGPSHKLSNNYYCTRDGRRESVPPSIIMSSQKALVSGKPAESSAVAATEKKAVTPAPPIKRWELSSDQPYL
Sequence of UniProt Q9NZT2 (Q9NZT2 whole entry, looked up): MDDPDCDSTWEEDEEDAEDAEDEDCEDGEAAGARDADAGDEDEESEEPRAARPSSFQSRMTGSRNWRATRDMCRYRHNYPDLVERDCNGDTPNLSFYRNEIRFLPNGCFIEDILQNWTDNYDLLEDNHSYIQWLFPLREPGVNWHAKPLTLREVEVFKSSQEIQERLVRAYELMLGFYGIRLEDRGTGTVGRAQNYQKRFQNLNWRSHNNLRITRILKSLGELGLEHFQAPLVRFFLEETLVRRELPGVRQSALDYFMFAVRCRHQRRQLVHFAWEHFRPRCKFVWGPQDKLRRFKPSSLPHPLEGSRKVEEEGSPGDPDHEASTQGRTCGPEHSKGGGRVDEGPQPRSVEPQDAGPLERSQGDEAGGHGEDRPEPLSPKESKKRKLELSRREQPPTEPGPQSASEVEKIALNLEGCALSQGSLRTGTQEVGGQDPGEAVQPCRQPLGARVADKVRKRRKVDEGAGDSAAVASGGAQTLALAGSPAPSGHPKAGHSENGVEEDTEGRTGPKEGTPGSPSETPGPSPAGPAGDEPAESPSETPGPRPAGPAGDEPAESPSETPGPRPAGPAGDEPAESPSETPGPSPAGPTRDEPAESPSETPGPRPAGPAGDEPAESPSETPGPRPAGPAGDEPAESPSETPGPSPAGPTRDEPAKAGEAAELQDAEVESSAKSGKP
Sequence of UniProt Q9HBL8 (Q9HBL8 whole entry, looked up): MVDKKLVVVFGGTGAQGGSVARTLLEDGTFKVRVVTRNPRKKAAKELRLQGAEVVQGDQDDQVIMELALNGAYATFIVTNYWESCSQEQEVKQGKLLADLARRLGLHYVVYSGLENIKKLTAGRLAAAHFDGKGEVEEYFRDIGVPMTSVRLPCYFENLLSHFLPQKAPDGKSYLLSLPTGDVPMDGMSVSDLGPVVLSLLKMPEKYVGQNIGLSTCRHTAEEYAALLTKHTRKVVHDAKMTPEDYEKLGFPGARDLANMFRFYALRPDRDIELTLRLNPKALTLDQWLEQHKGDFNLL
Sequence of UniProt Q12986 (Q12986 whole entry, looked up): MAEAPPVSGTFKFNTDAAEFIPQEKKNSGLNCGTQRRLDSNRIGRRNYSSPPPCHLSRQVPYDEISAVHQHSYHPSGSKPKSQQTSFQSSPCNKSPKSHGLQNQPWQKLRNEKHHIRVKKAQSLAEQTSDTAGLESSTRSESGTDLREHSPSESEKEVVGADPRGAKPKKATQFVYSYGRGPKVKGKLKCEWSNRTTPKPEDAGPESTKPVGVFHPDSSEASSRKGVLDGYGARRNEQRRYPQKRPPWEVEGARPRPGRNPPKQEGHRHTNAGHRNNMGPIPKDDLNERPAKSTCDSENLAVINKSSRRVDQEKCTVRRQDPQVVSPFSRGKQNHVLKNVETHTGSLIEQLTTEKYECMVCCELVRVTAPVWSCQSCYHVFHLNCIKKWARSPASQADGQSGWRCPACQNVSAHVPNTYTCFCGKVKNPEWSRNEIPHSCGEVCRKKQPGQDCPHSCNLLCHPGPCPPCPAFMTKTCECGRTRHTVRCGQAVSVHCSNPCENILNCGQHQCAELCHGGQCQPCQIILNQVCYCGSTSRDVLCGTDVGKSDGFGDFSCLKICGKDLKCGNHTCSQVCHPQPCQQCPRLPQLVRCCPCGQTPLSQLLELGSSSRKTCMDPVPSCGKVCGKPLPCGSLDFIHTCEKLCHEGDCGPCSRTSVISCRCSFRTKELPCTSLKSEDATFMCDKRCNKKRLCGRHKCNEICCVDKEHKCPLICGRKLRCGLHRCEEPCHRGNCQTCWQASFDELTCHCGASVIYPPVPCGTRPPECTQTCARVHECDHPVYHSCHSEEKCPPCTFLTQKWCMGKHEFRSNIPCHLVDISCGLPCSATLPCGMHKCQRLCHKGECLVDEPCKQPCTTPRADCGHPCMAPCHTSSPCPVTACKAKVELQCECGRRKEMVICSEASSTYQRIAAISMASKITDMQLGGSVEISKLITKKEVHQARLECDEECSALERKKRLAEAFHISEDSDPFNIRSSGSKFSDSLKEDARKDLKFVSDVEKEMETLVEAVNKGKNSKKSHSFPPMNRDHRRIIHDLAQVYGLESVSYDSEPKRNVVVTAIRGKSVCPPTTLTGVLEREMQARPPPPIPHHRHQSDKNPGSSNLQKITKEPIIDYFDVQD
Sequence of UniProt O60551 (O60551 whole entry, looked up): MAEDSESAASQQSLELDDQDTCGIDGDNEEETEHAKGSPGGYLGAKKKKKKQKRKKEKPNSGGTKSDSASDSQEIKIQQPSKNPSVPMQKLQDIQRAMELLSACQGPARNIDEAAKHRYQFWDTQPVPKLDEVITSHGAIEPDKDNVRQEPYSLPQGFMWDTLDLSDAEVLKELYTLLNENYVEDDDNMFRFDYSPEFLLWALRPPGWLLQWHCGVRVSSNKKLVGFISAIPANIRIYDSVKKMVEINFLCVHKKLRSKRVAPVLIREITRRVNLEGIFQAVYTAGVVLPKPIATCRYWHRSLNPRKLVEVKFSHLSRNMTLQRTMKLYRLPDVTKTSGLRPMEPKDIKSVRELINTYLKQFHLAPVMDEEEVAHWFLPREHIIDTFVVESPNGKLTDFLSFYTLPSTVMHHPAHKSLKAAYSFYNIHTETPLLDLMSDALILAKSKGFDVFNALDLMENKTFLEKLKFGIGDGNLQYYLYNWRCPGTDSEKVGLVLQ
Sequence of UniProt Q8NI08 (Q8NI08 whole entry, looked up): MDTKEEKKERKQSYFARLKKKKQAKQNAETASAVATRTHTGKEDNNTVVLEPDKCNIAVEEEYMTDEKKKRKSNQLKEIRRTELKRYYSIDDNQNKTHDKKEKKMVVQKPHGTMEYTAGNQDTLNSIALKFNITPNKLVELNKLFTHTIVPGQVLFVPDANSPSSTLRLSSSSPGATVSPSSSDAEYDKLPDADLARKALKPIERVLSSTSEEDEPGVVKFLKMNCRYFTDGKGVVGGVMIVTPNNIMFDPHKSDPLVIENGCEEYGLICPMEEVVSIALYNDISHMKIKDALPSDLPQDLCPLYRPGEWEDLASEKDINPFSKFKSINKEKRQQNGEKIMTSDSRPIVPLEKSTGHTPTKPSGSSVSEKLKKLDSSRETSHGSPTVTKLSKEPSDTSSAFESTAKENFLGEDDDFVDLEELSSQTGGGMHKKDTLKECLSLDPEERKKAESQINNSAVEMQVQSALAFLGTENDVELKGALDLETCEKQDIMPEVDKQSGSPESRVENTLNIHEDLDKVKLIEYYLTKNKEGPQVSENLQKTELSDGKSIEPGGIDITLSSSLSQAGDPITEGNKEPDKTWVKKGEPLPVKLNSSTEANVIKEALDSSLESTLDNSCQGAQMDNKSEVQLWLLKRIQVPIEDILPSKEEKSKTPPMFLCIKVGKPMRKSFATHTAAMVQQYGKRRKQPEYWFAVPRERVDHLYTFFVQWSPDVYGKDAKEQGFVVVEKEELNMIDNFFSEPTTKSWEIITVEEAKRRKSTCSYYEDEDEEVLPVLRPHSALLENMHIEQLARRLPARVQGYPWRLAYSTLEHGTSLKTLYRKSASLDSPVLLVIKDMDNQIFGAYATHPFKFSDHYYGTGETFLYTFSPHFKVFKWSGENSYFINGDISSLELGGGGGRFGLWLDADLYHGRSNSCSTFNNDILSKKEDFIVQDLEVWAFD
Sequence of UniProt Q13952 (Q13952 whole entry, looked up): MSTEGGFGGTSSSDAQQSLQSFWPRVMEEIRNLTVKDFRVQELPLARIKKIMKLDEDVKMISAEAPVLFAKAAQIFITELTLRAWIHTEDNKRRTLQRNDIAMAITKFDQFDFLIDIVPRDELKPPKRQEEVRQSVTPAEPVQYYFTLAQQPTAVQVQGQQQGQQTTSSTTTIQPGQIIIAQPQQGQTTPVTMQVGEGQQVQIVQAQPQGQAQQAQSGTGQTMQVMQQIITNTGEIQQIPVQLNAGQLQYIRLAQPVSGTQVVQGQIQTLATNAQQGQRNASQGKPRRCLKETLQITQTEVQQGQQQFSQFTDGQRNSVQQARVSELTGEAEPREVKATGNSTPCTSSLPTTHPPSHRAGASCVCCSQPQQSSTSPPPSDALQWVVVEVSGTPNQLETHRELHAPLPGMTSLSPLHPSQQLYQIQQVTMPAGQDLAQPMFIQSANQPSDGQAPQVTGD
Sequence of UniProt P04181 (P04181 whole entry, looked up): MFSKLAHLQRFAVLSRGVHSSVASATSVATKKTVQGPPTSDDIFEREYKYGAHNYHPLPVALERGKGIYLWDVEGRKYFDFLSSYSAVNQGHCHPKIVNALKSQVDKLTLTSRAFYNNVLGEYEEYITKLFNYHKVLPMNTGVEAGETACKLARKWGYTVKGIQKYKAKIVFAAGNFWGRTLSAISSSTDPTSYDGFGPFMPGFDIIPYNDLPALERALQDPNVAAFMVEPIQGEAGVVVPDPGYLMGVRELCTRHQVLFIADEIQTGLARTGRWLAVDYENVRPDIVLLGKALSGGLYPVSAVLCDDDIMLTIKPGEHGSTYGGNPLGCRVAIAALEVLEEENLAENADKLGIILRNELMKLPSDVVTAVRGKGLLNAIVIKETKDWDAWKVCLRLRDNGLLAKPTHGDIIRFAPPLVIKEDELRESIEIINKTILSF
Sequence of UniProt Q96DE0 (Q96DE0 whole entry, looked up): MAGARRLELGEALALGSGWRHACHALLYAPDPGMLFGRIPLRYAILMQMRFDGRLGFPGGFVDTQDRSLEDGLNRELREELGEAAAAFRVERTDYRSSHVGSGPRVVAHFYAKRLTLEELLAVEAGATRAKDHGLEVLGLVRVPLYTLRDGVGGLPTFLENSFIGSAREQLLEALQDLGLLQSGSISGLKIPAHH
Sequence of UniProt Q8WVJ2 (Q8WVJ2 whole entry, looked up): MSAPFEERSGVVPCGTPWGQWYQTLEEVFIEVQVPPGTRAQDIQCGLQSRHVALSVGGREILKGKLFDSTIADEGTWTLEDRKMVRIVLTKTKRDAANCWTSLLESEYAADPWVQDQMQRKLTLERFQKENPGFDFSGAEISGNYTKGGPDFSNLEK

| Target | log2 fold change (bafetinib) | log2 fold change [1] | log2 fold change (nilotinib) | log2 fold change [2] | log2 fold change (dasatinib) | log2 fold change [3] | log2 fold change [4] | log2 fold change [5] | log2 fold change (tipifarnib) | log2 fold change (mubritinib) | log2 fold change [6] | log2 fold change [7] | log2 fold change [8] | log2 fold change [9] | log2 fold change (entinostat) | log2 fold change (vorinostat) | log2 fold change (citarinostat) | log2 fold change (silmitasertib) | log2 fold change [10] | log2 fold change [11] |
| --- | --- | --- | --- | --- | --- | --- | --- | --- | --- | --- | --- | --- | --- | --- | --- | --- | --- | --- | --- | --- |
| OAT (UniProt P04181) | -0.038 | -0.018 | 0.036 | -0.021 | -0.109 | -0.073 | 0.026 | 0.061 | -0.004 | 0.002 | -0.051 | -0.076 | -0.235 | -0.058 | 0.029 | 0.129 | 0.131 | -0.036 | -0.031 | 0.006 |
| MTHFD1 (UniProt P11586) | 0.077 | 0.096 | 0.214 (active) | -0.051 | -0.135 | 0.019 | 0.069 | 0.021 | -0.088 | 0.122 | -0.028 | -0.011 | 0.094 | -0.028 | 0.024 | 0.05 | 0.051 | -0.039 | -0.042 | -0.021 |
| NMT2 (UniProt O60551) | 0.021 | 0.047 | 0.018 | 0.083 | -0.088 | -0.031 | -0.003 | 0.03 | -0.015 | 0.041 | 0 | -0.089 | -0.168 | -0.164 | -0.004 | -0.049 | 0.007 | -0.028 | -0.017 | -0.491 (active) |
| NFX1 (UniProt Q12986) | -0.044 | -0.026 | -0.042 | 0.075 | 0.085 | -0.011 | 0.07 | -0.15 | 0.131 | -0.096 | 0.157 | 0.008 | 0.659 (active) | 0.045 | 0.014 | -0.016 | -0.033 | -0.006 | -0.018 | -0.019 |
| NECTIN2 (UniProt Q92692) | 0.03 | -0.023 | -0.023 | 0.022 | -0.017 | 0.055 | 0.096 | 0.009 | 0.008 | 0.023 | 0 | 0.107 | 0.056 | 0.099 | -0.029 | -0.041 | 0.034 | -0.081 | -0.03 | -0.006 |
| NUDCD2 (UniProt Q8WVJ2) | 0.017 | 0.033 | -0.119 | -0.216 | -0.171 | -0.026 | 0.02 | 0.066 | -0.1 | 0.077 | -0.108 | -0.099 | -0.056 | -0.172 | 0.028 | 0.147 | 0.007 | 0.063 | -0.183 | -0.044 |
| OTULIN (UniProt Q96BN8) | -0.039 | 0.066 | -0.091 | -0.124 | -0.169 | 0.033 | -0.051 | 0.235 | -0.081 | 0.152 | 0.008 | -0.017 | -0.183 | -0.093 | 0.097 | 0.038 | -0.005 | 0.086 | -0.143 | -0.077 |
| NCOA7 (UniProt Q8NI08) | -0.017 | 0.154 | -0.044 | -0.046 | -0.144 | -0.039 | 0.085 | 0.004 | -0.125 | 0.054 | -0.061 | -0.036 | -0.068 | -0.033 | -0.067 | 0.026 | -0.001 | 0.022 | -0.093 | -0.005 |
| OGFR (UniProt Q9NZT2) | -0.041 | 0.114 | -0.024 | -0.093 | -0.114 | -0.008 | 0.036 | -0.002 | 0.025 | 0.328 (active) | 0.049 | -0.198 | 0.015 | 0.068 | -0.02 | 0.096 | 0.121 | 0.003 | -0.019 | -0.092 |
| NFYC (UniProt Q13952) | -0.017 | -0.041 | -0.024 | -0.021 | 0.032 | -0.008 | 0.014 | 0.048 | 0.038 | 0.066 | 0.008 | -0.079 | -0.054 | -0.027 | -0.034 | -0.057 | -0.002 | 0.024 | -0.058 | -0.044 |
| NDUFA7 (UniProt O95182) | -0.056 | 0.124 | 0.016 | -0.025 | -0.145 | -0.059 | -0.005 | -0.061 | 0.002 | 0.247 (active) | 0.019 | 0.005 | -0.108 | -0.059 | 0 | 0.012 | 0.008 | -0.037 | -0.047 | -0.039 |
| NOL7 (UniProt Q9UMY1) | 0.284 | -0.107 | -0.016 | 0.146 | 0.183 | -0.073 | -0.257 | -0.148 | 0.154 | -0.156 | 0.107 | 0.131 | 0.316 | 0.177 | -0.079 | -0.042 | -0.101 | 0.166 | 0.121 | -0.218 |
| NISCH (UniProt Q9Y2I1) | -0.053 | 0.053 | -0.138 | -0.158 | -0.233 | -0.324 | -0.002 | -0.02 | -0.03 | -0.009 | -0.052 | -0.293 | -0.354 | -0.168 | 0.101 | 0.09 | 0.023 | 0.065 | 0.081 | -0.147 |
| NPEPPS (UniProt P55786) | 0.031 | 0.011 | 0.002 | 0.121 | -0.083 | -0.063 | 0.085 | 0.02 | -0.032 | 0.102 | -0.02 | -0.035 | -0.046 | -0.041 | -0.007 | 0.076 | 0.048 | -0.038 | -0.003 | -0.03 |
| NUDT16 (UniProt Q96DE0) | -0.044 | -0.035 | 0 | 0.015 | 0.058 | -0.049 | 0.107 | 0.019 | -0.02 | 0.049 | 0.02 | 0.08 | -0.01 | 0.205 (active) | 0 | -0.069 | 0.018 | 0.016 | -0.106 | 0.034 |
| NMRAL1 (UniProt Q9HBL8) | 0.806 (active) | -0.026 | 1.29 (active) | 0.024 | -0.071 | -0.018 | 0.031 | 0.962 (active) | -0.035 | -0.145 | 0.391 | 1.06 (active) | 0.717 | -0.16 | -0.052 | -0.139 | -0.151 | 0.018 | -0.005 | 0.374 |
